Laboratory results as given in the supplement of paper PMC13380429.

How the values were obtained:
[1] = tested on: Vero E6 infected with SARS-CoV-2; assay: morphology score (similarity to uninfected cells); higher = more like uninfected cells; conditions: 24 h
[2] = tested on: Vero E6 infected with SARS-CoV-2; assay: SARS-CoV-2 infection rate relative to infected DMSO; higher = more infection, active = 60 or less; conditions: 24 h

| Compound | morphology score [1] | SARS-CoV-2 infection rate [2] |
| --- | --- | --- |
| CO[C@H]1C[C@H](O[C@H]2CC[C@@]3(C)[C@H](CC[C@@H]4[C@@H]3CC[C@]3(C)[C@@H](C5=CC(=O)OC5)[C@@H](OC(C)=O)C[C@]43O)C2)O[C@@H](C)[C@@H]1O [oleandrin] (0.833333 µM) | -0.173 | 118% (inactive) |
| CC(C)[C@@H]1C(=O)N(S(C)(=O)=O)[C@@H]2CCN(C(=O)/C=C/CN3CCCCC3)[C@H]21 (10 µM) | 0.0406 | 106% (inactive) |
| CC(C)[N+](C)(CCOC(=O)C1c2ccccc2Oc2ccccc21)C(C)C [propantheline] (10 µM) | 0.214 | 99.5% (inactive) |
| Ic1cncc(OC[C@@H]2CCN2)c1 (10 µM) | 0.114 | 101% (inactive) |
| COc1ccc(N(C(=O)Oc2c(C)cccc2C)c2ccnc(Nc3ccc(N4CCN(C)CC4)cc3)n2)c(OC)c1 (10 µM) | 0.0671 | 111% (inactive) |
| CCOC(=O)c1ccc(N2NC(=O)/C(=C/c3ccc([N+](=O)[O-])o3)C2=O)cc1 (10 µM) | 0.149 | 85% (inactive) |
| CN1C(C(=O)Nc2ccccn2)=C(O)c2sccc2S1(=O)=O [tenoxicam] (10 µM) | -0.0614 | 108% (inactive) |
| Nc1cc(N2CCCCC2)nc(N)[n+]1[O-] [minoxidil] (10 µM) | 0.0795 | 104% (inactive) |
| CC1=CC[C@@H](C(C)(C)O)C[C@@H]1O [sobrepin] (10 µM) | -0.0987 | 114% (inactive) |
| NC(CO)C(=O)NNCc1ccc(O)c(O)c1O (stereo not given) [benserazide] (10 µM) | -0.102 | 96.5% (inactive) |
| N#CN1CCCC1 [pyrrolidine-1-carbonitrile] (10 µM) | 0.254 | 92% (inactive) |
| C[N+]1([O-])[C@@H]2C[C@@H](OC(=O)[C@H](CO)c3ccccc3)C[C@H]1[C@@H]1O[C@@H]12 (stereo not given in full) [scopolamine-N-oxide] (10 µM) | 0.142 | 107% (inactive) |
| Cc1nc(N)sc1CCN [amthamine] (10 µM) | 0.148 | 92.5% (inactive) |
| CC(C)(C)CC(C)(C)c1cc(Cc2cc(C(C)(C)CC(C)(C)C)cc(-n3nc4ccccc4n3)c2O)c(O)c(-n2nc3ccccc3n2)c1 [bisoctrizole] (10 µM) | -0.0457 | 114% (inactive) |
| O=C(Nc1cc(C(F)(F)F)ccc1O)Nc1cc(C(F)(F)F)ccc1O (10 µM) | 0.119 | 104% (inactive) |
| C[C@@H]1CC[C@@]2(NC1)O[C@H]1C[C@H]3[C@@H]4CC=C5C[C@@H](O[C@@H]6O[C@H](CO)[C@@H](O[C@@H]7O[C@@H](C)[C@H](O)[C@@H](O)[C@H]7O)[C@H](O)[C@H]6O[C@@H]6O[C@@H](C)[C@H](O)[C@@H](O)[C@H]6O)CC[C@]5(C)[C@H]4CC[C@]3(C)[C@H]1[C@@H]2C [solamargine] (0.833333 µM) | 0.117 | 102% (inactive) |
| CN[C@@H](C)CC1CCCCC1 [propylhexedrine] (10 µM) | -0.0197 | 110% (inactive) |
| O=C(N[C@H]1CCN(C(=O)c2cc(C(F)(F)F)cc(C(F)(F)F)c2)[C@H](Cc2ccc(Cl)cc2)C1)c1ccnc2ccccc12 (10 µM) | 0.195 | 81.5% (inactive) |
| N#C/C(=C\c1cccn1S(=O)(=O)c1cccc([N+](=O)[O-])c1)S(=O)(=O)c1ccc(F)cc1 (10 µM) | -0.181 | 109% (inactive) |
| CC(C)Oc1ccc(Cc2ccc(NC3=NCCN3)cc2)cc1 (10 µM) | 0.0823 | 100% (inactive) |
| Oc1c(I)cc(I)c2cccnc12 [iodoquinol] (0.833333 µM) | 0.155 | 99.5% (inactive) |
| CCCCCCCCCCCCCCCC[n+]1ccccc1 [cetylpyridinium] (0.833333 µM) | 0.0939 | 86% (inactive) |
| O=C1CS[C@@H](c2ccccc2Cl)c2cc(Cl)ccc2N1 (racemic) (10 µM) | 0.245 | 89% (inactive) |
| CCC[C@H](NC(=O)[C@@H]1[C@H]2CCC[C@H]2CN1C(=O)[C@@H](NC(=O)[C@@H](NC(=O)c1cnccn1)C1CCCCC1)C(C)(C)C)C(=O)C(=O)NC1CC1 [telaprevir] (10 µM) | 0.229 | 106% (inactive) |
| CC(=O)Nc1cccc(-n2c(=O)n(C3CC3)c(=O)c3c(Nc4ccc(I)cc4F)n(C)c(=O)c(C)c32)c1 [trametinib] (0.833333 µM) | 0.263 | 89% (inactive) |
